Test results as given in PubChem BioAssay AID2796 (The Scripps Research Institute Molecular Screening Center, 2010).
Among all 320,000 compounds or so, about 8,000 (2.5%) were called active. No stated cut-off is given here; in the data, active means activation above about 47%; inactive means the rest. The list comes from a sample in which actives are over-represented; it also holds similar structures and randomly drawn compounds.

target: Aryl hydrocarbon receptor (Homo sapiens) (UniProt P35869); assay: AHR activators, primary screen, cell-based, luminescence, luciferase reporter, human (AID 2796); settings: AHR-responsive luciferase reporter cells, at 5 µM, stronger effect = higher value;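 further: 0% = vehicle wells and 100% = reference agonist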
Sequence (P35869 whole entry, looked up): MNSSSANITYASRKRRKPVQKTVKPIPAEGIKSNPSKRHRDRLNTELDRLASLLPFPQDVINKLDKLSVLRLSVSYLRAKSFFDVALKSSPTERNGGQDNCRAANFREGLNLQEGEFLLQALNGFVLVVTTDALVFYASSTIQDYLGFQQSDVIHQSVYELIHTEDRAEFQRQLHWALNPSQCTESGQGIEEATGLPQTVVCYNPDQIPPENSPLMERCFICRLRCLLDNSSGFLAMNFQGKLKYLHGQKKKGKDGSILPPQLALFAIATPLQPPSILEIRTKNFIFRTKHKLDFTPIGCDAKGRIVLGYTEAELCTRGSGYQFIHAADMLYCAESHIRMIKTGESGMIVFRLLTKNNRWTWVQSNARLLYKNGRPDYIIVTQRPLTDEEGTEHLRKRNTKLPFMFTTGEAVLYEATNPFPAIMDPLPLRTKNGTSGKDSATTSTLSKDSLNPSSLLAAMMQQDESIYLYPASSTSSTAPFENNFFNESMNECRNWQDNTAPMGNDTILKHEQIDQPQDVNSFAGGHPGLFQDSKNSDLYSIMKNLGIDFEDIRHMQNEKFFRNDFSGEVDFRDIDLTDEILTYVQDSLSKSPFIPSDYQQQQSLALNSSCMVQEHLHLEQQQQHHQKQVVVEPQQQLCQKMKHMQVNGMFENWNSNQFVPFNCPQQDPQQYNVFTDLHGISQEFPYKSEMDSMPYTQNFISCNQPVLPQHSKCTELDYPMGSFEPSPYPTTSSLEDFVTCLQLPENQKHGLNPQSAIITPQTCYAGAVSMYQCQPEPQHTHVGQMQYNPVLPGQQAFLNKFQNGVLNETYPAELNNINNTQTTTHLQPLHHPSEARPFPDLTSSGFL

activation, inactive:
COCCN(CCOC)S(=O)(=O)NC[C@H]1O[C@@H](n2cnc3c(N)ncnc32)[C@H](O)[C@@H]1O 0.98%
CSc1ncccc1C(=O)Nc1cccc(S(=O)(=O)N2CCOCC2)c1 -0.18%
COc1ccc(CN2CN(C3CCCC3)CSC2=S)cc1 -1.37%
O=C(Cn1cnc2c(OCc3ccccc3)ncnc21)NCCCn1ccnc1 -1.22%
CC(C)(C)C(=O)NCCCNc1ccc([N+](=O)[O-])cc1 2.34%
CC1=C(C(=O)OCc2ccccc2)C(c2ccco2)n2ncnc2N1 (stereo unspecified) 1.22%
O=C(NCc1cccc(Cl)c1)C1CCC(=O)N(C2CC2)C1 (stereo unspecified) 7.52%
COc1cccc(CNc2ncc(-c3ccccc3)n2C)c1 8.66%
Cn1nc(C(F)(F)F)c2cc(C(=O)N3CCOCC3)sc21 -0.43%
CCOC(=O)Cc1csc(SCc2cc(=O)oc3cc(O)ccc23)n1 -1.46%
COc1ccc2c(C)cc(SCC(=O)NCC3CCCO3)nc2c1 (stereo unspecified) 17.6%
CC(=O)Nc1cccc(-c2nc3ccccc3s2)c1C -9.79%
COc1cc(OC)c(C(=O)NCc2ccc3c(c2)OCO3)cc1OC 14%
COc1ccccc1N(C)S(=O)(=O)c1ccc(Cl)c(C(=O)Nc2ccncc2)c1 17.1%
CC(OC(=O)c1c(F)cccc1F)C(=O)NCCC1=CCCCC1 (stereo unspecified) 1.47%
CCCC(=O)Nc1nnc(CC(=O)OCC)s1 3.91%
Cc1ccc(Nc2nc(N3CCOCC3)nc(N3CCOCC3)n2)cc1Cl 12.7%
COc1ccc([N+](=O)[O-])cc1NC(=O)CC1SC(=Nc2cccc(C)c2C)N(/N=C(\C)c2ccc(C)cc2)C1=O (stereo unspecified) 2.69%
Nc1cccc(-c2cc(-c3ccccc3)nc(-c3cccc(N)c3)n2)c1 27.6%
COc1ccc(NC(=O)CSc2nnc(C3CC3)n2C)cc1S(=O)(=O)N1CCCCC1 -0.33%
C[C@@H]1NC(=O)c2cc([N+](=O)[O-])cc(F)c2NCCC[C@@H](C(N)=O)NC(=O)[C@H](CC(N)=O)NC1=O -4.67%
COc1cccc(C(O)Cc2nc3ccccc3n2C)c1OC (stereo unspecified) 6.17%
Cc1ccsc1C(=O)OCC(=O)Nc1cccc(F)c1 -0.75%
Cc1ccc(-n2ncc3c(Nc4cccc(C(=O)O)c4)ncnc32)cc1 -0.95%
Cc1c(CN2CCC(CO)(CCOc3ccccc3)CC2)[nH]c2ccc(Cl)cc12 6.78%
Cc1cccc(NC(=O)c2cc(N3C(=O)CCC3=O)ccc2Cl)n1 -0.56%
O=C(Cn1cnc2ccccc2c1=O)NCC1COc2ccccc2O1 (stereo unspecified) 0.29%
COCCN(C(=O)c1ccccc1F)c1c(N)n(Cc2ccccc2)c(=O)[nH]c1=O 0.27%
Cc1cccc(C(=O)Nc2nnc(Cc3c[nH]c4ccccc34)s2)c1 22.8%
Cc1cc(C)nc(N/N=C/c2c(C)oc3ccccc23)n1 11.9%
CCCn1c(CCNc2nc(-c3ccc(OC)cc3)cs2)nc2ccccc21 15%
O=C(O)c1cc(S(=O)(=O)NC2CCCc3ccccc32)ccc1O (stereo unspecified) -0.8%
CCCCC[C@@H]1C=C(C(=O)O)[C@H](c2ccc(C#N)cc2)N1S(=O)(=O)c1ccc(C)cc1 -1.14%
CCNC(=O)c1cccc(NC(=O)C2CC(=O)N(CCc3ccccc3)C2)c1 (stereo unspecified) 2.07%
CCc1ccccc1NC(=O)/C(=C/c1ccccc1)c1ccccc1 0.15%
COc1ccc(C(=O)N/N=C(\C)CC(=O)Nc2ccc(Cl)cn2)cc1 13.8%
Cc1ccc(NS(=O)(=O)c2ccc(N/N=C/c3ccccc3OCC(=O)O)c([N+](=O)[O-])c2)c(C)c1 2.69%
CCCCOc1ccc(Cl)cc1CSc1nncn1N 1.19%
O=C(OCc1ccc(Br)cc1)c1cccc(-c2nnc(-c3ccccc3)o2)c1 11.6%
COc1ccc(CCNC(=O)C(=O)NCC2CCNCC2)cc1OC -0.68%
CCCOc1ccccc1-c1nc(SCCC(=O)O)n[nH]1 10.6%
COc1ccc(Cl)cc1C(=O)NNC(=S)NC1CCCC1 32.1%
CCC(C(=O)OC)n1cnc2c(oc3ccccc32)c1=O (stereo unspecified) 2.16%
O=c1c2c(nc3cc(-c4cccc(Cl)c4)[nH]n13)CCCC2 5.09%
C=CCn1c(SCC(=O)Nc2ccc(NC(C)=O)cc2)nc2sc(C)c(C)c2c1=O 0.33%
CC[C@@]12C(=O)N(c3ccccc3)C(=O)N1[C@H](c1ccc(Br)cc1)[C@@H]1C(=O)N(C(C)(C)C)C(=O)[C@@H]12 -0.76%
CCn1c(CSc2nncn2-c2ccc(OC)cc2)nc2cc(S(=O)(=O)N(C)C)ccc21 -0.25%
Cc1nn(C)c(C)c1Sc1ccccc1N 2.57%
O=C(CCS(=O)(=O)Cc1ccccc1)Nc1ccc2c(c1)OCCO2 3.19%
O=C(c1ccc(F)cc1)C1CCN(Cc2cn[nH]c2-c2ccccc2)CC1 3.88%
O=c1cc(Cn2nnc(-c3ccc(Cl)cc3)n2)nc2sccn12 3.29%
O=C(c1ccc(F)cc1)N1CCCC(C(=O)N2CCCCC2)C1 (stereo unspecified) -0.02%
CCCCn1c(SCC(=O)N2CCOCC2)nc2c1c(=O)n(C)c(=O)n2C 0.02%
CC1CCCCC12NC(=O)N(CC(=O)Nc1ccc(S(=O)(=O)Nc3ncccn3)cc1)C2=O (stereo unspecified) 0.23%
CC1CCCCN1C(=O)CCS(=O)(=O)Cc1ccccc1 (stereo unspecified) -0.28%
O=C(CSc1nccc(=O)[nH]1)Nc1ccc(N2CCOCC2)c(Cl)c1 0.92%
CCCCNC(=O)CSc1nc2n[nH]c(C)c2c(=N)n1-c1cccc(Cl)c1C 13.7%
CCCCOc1ccc(NC(=O)CSCC(=O)OCC)cc1 -0.97%
Cc1ccc(C)c(NC(=O)C(OC(=O)c2ccc(C)s2)c2ccccc2)c1 (stereo unspecified) 29.4%
Cc1ccc2[nH]c(=O)c(CN(CC3COCCO3)C(=O)Nc3ccccc3C)cc2c1 (stereo unspecified) 9.5%
CCN1CCN(C(=O)CN(C)S(=O)(=O)c2ccc3ccccc3c2)CC1 -1.56%
CCOP(=O)(OCC)C(Nc1ccc([N+](=O)[O-])cc1)c1ccc(Cl)cc1 (stereo unspecified) 0.69%
COc1ccc(C(=O)O)cc1S(=O)(=O)NC1CCN(Cc2ccccc2)CC1 -0.69%
Cc1c(NC(=O)c2cc(-c3ccc(Br)cc3)on2)c(=O)n(-c2ccccc2)n1C -3.47%
O=C(CSc1n[nH]c(-c2cccnc2)n1)Nc1ccnc2ccccc12 8.3%
COc1ccc(C(CNC(=O)c2cccc(S(=O)(=O)Nc3ccccc3Cl)c2)N2CCOCC2)cc1 (stereo unspecified) 8.55%
O=C(O)CCCCCNc1ncnc2ccc(Br)cc12 4.84%
CCCCNC(=O)N1CCCC(N(C)CCc2ccc(OC)c(OC)c2)C1 (stereo unspecified) -0.75%
COc1ccccc1CCNC(=O)CN1C(=O)NC2(CCCC2)C1=O -2.06%
CC[n+]1cc(C)ccc1/C=C/c1ccc(N(C)C)cc1 -0.11%
Cc1ccc(-n2[nH]c(C)c(/C=N/NC(=O)c3cccc([N+](=O)[O-])c3)c2=O)cc1C 15.9%
O=C(COc1ccc(F)cc1Br)NCC1COc2ccccc2O1 (stereo unspecified) 2.44%
COC(=O)Cc1ccc(OCC(=O)Nc2ccc(OC(F)(F)F)cc2)cc1 1.97%
O=C(Nc1ccc(NC(=O)c2cccs2)cn1)c1ccco1 -2.71%
COc1ccc(Nc2ncnc3sc(C)cc23)cc1 37%
CSc1ncccc1C(=O)Nc1ccc(C)cn1 -0.65%
CC(C)(C)C(=O)Cn1c(NCCO)nc2ccccc21 -1.23%

activation, active:
Cc1ccccc1NCC(=O)N/N=C\c1ccc([N+](=O)[O-])s1 56.7%
COCCNC(=S)N/N=C/c1c(C)[nH]c2ccccc12 47.6%
CCNC(=S)N1CCC(c2nc3cc(C)c(C)cc3[nH]2)CC1 84.9%
NS(=O)(=O)c1ccc(NC(=S)NC(=O)c2cccnc2)cc1 56.7%
COc1ccccc1N1CCN(C(=O)c2cc3c(-c4ccc(Cl)cc4)nn(C)c3s2)CC1 121%
NC(=O)c1cc2ccccc2o/c1=N/NC(=O)c1cccc(F)c1 52.6%
Oc1ccccc1-c1cc(-c2ccc(Cl)cc2)n[nH]1 52.2%
Clc1ccc(-c2csc(-c3ccncc3)n2)cc1 63.4%
Cc1cccc2cc(C#N)c(N3CCCC3)nc12 51.3%
COc1cc(C(=O)Nc2nccs2)cc(OC)c1OC 51.3%
O=C(Nc1cccc(Br)c1)c1ccc2snnc2c1 106%
COCCNc1nc(-c2ccccc2)nc2c1oc1ccccc12 88.9%
O=C(Nc1ccccc1)c1ccc2nsnc2c1 60.2%
Cc1cccc(N=C2NN=C(c3c[nH]c4ccccc34)CS2)c1 99.4%
COc1cccc(OC)c1C(=O)Nc1ccc(N2CCCCC2)cc1 79.6%
c1ccc(Nc2nc(-c3ccncc3)cs2)nc1 79%
CC(C)(C)Oc1ccccc1Nc1nc(NCCO)nc(N2CCCC2)n1 53.9%
CC(C)C(=O)Nc1ccc2c(c1)oc1ccccc12 60.8%
O=C(N/N=C\c1cccc(Br)c1)c1ccccc1-n1cccc1 64.9%
